Active and inactive are the calls of the source. Unless noted, no rule for the calls is given here.
What was measured:
[1] = HepG2 liver cancer cell viability effects, profiling panel, resazurin fluorescence, 24 h, PK04 Diversity Set (AID 1172); settings: higher = more signal; also: test concentration not given here
[2] = basal S. cerevisiae growth modulation, no modifier, primary screen, OD600, strain BY4716, 24 h, basal condition (AID 1173); settings: OD600, 24 h, higher = more signal, called active from +8 up or from −8 down
[3] = MM1S myeloma cell viability, profiling panel, resazurin fluorescence, basal, 24 h, PK04 Diversity Set (AID 1174); settings: higher = more signal, called active from +8 up or from −8 down;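 also: MM1S multiple myeloma cell line; test concentration not given here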
[4] = target: Dihydroorotate dehydrogenase (quinone), mitochondrial (Plasmodium falciparum (isolate 3D7)) (UniProt Q08210); test: PfDHODH enzyme inhibitors, primary screen, biochemical, C-terminal His tag, absorbance 600 nm (AID 1175); settings: DCIP absorbance 600 nm, higher = more signal, called active from +8 up or from −8 down;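 also: recombinant parasite enzyme with a five histidine tag at its C terminus; test concentration not given here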
Chain of Dihydroorotate dehydrogenase (quinone), mitochondrial (Plasmodium falciparum (isolate 3D7)) (Q08210 whole entry, looked up): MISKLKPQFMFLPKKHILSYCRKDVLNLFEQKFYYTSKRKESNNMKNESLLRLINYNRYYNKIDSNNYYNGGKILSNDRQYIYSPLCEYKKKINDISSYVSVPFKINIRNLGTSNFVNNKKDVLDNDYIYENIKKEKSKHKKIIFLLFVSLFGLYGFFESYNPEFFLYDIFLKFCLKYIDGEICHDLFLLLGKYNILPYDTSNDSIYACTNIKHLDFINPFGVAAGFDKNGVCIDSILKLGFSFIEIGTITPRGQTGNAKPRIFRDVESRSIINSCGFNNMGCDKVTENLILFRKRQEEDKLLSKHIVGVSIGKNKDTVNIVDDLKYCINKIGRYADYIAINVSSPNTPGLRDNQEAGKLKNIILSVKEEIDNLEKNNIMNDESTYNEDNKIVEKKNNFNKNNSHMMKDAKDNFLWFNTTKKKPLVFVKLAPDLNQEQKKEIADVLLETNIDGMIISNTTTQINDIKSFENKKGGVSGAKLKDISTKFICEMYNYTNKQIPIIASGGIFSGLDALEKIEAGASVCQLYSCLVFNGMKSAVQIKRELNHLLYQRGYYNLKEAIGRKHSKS

[5] = P. aeruginosa biofilm formation inhibitors, primary screen, strain PAO1, LB-PBS medium, absorbance 600 nm (AID 1176); also: test concentration not given here; settings: P. aeruginosa PAO1 growth/biofilm, A600, 12 h; higher = more signal
[6] = S. cerevisiae RM11-1a growth modifiers, primary screen, strain RM11-1a, OD600, basal, 24 h (AID 1177); settings: OD600, 24 h, higher = more signal, called active from +8 up or from −8 down;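 also: cultures grown under basal conditions with no added stressor; test concentration not given here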
[7] = E. coli acrAB mutant growth effects, primary screen, E. coli filamentation inducers, strain DRC39, OD650, 24 h (AID 1178); settings: higher = more signal, called active from +8 up or from −8 down;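 also: growth measured as culture turbidity by optical density at 650 nm; test concentration not given here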
[8] = E. coli acrAB mutant growth effects, primary screen, E. coli filamentation inducers, strain DRC39, OD650, 48 h (AID 1179);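 also: screen aims at cell division blockers that make cells filament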; settings: E. coli DRC39 delta-acrAB growth, higher = more signal, called active from +8 up or from −8 down
[9] = RPMI8226 myeloma cell viability, profiling panel, resazurin fluorescence, basal, 24 h, PK04 Diversity Set (AID 1180); settings: higher = more signal;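 also: RPMI8826 multiple myeloma cell line at 5000 cells per well; test concentration not given here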
[10] = target: E3 ubiquitin-protein ligase XIAP (Homo sapiens) (UniProt P98170); test: XIAP binders, primary screen, biophysical, small-molecule microarray, fluorescence 635 nm (AID 1181); settings: small-molecule microarray binding, higher = more signal;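 also: score merges 667 nm emission and signal to noise over triplicate slides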
Chain of E3 ubiquitin-protein ligase XIAP (Homo sapiens) (P98170 whole entry, looked up): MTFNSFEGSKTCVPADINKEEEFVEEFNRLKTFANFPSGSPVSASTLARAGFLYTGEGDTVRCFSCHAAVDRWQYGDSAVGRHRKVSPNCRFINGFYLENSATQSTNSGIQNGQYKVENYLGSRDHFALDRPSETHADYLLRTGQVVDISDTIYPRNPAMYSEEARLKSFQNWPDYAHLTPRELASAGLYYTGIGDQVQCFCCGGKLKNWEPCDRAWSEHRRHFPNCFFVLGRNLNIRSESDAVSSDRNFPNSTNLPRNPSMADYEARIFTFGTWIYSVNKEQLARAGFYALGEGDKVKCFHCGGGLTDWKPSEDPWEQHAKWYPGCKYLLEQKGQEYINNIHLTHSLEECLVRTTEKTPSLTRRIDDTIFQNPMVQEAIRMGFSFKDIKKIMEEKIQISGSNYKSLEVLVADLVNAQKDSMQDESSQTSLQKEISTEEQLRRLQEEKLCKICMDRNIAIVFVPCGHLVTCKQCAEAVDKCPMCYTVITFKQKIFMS

| Compound | z-score [1] | z-score [2] | z-score [3] | composite z-score [4] | z-score [5] | z-score [6] | z-score [7] | z-score [8] | z-score [9] | composite z-score [10] |
| --- | --- | --- | --- | --- | --- | --- | --- | --- | --- | --- |
| COc1ccc(COC(=O)NN=C2C[C@@H](O)[C@@H](O)[C@@H]3[C@@H]4C(=O)N(Cc5ccc6c(c5)OCO6)C(=O)[C@@H]4CC[C@H]23)cc1 | -0.318 | 0.321 (inactive) | -0.0139 (inactive) | -0.394 (inactive) | -0.273 (inactive) | 0.139 (inactive) | 0.586 (inactive) | 1.17 (inactive) | 0.18 | 0.0498 |
| CCc1cc2c(nc1CC)CCN(CCC(C)=NOCC[C@@H]1C=C[C@H](OC(C)=O)[C@@H](COC(C)=O)O1)C2 | 0.0383 | 0.859 (inactive) | -0.123 (inactive) | 0.903 (inactive) | 0.122 (inactive) | 1.23 (inactive) | -0.157 (inactive) | -1.33 (inactive) | 0.154 | -0.212 |
| CC(C)(C)N1C(=O)[C@H]2[C@@H]3C(=CC[C@H]2C1=O)C(=O)[C@H]1O[C@H]1[C@H]3O | -4.22 | -4.73 (inactive) | -7.59 (inactive) | -2.71 (inactive) | -0.331 (inactive) | -3.03 (inactive) | -0.662 (inactive) | -0.613 (inactive) | -5.04 | -0.178 |
| CC(C)CON=C1C[C@@H](O)[C@@H](O)[C@@H]2[C@@H]3C(=O)N(Cc4ccccc4)C(=O)[C@@H]3CC[C@H]12 | 0.0344 | -1.11 (inactive) | 1.15 (inactive) | -0.451 (inactive) | 0.92 (inactive) | -1.17 (inactive) | 0.68 (inactive) | -1.08 (inactive) | 0.851 | -0.0436 |
| COc1cccc([C@H](O)Cn2cc(-c3ccc(CON=C(C)C)cc3)nn2)c1 | -0.262 | -0.377 (inactive) | -0.307 (inactive) | -0.217 (inactive) | 0.475 (inactive) | -0.47 (inactive) | 0.419 (inactive) | 0.291 (inactive) | -0.0501 | -0.167 |
| COC(=O)[C@H](C)NC(=O)CCC1CC(OC(=O)NCc2cccc3ccccc23)CC2(CCCC(COC(=O)NCCOc3ccccc3)O2)O1 (stereo not given in full) | 0.311 | -0.689 (inactive) | 0.875 (inactive) | -0.989 (inactive) | -0.458 (inactive) | 0.149 (inactive) | 0.008 (inactive) | -0.693 (inactive) | 0.564 | -0.275 |
| O=C1C2=CC[C@H]3C(=O)N(c4ccc(F)cc4F)C(=O)[C@H]3[C@H]2[C@H](O)[C@@H]2O[C@H]12 | 0.0059 | -0.448 (inactive) | -0.874 (inactive) | -0.166 (inactive) | -0.307 (inactive) | -0.592 (inactive) | -0.401 (inactive) | -0.0889 (inactive) | -0.035 | 0.104 |
| COC(=O)CC=C[C@@H](C)[C@@H](C=NOC(C)CN1CCCCc2nc(C)c(C)cc21)NS(=O)(=O)c1ccc(C)cc1 (stereo not given in full) | -0.194 | 0.434 (inactive) | -0.71 (inactive) | -0.069 (inactive) | 0.0525 (inactive) | -0.472 (inactive) | 0.424 (inactive) | 0.607 (inactive) | 0.0077 | -0.244 |
| COC(OC)[C@@H](C)[C@H](OC)[C@@H](C)[C@H](OC)c1ccccc1 | -0.634 | -1.31 (inactive) | -2.8 (inactive) | -2.36 (inactive) | 0.912 (inactive) | -1.02 (inactive) | 0.366 (inactive) | -0.0254 (inactive) | -0.466 | -0.138 |
| C#CCCCON=C1C[C@@H](O)[C@@H](O)[C@@H]2[C@@H]3C(=O)N(C[C@@H]4CCCO4)C(=O)[C@@H]3CC[C@@H]12 | 0.475 | 0.43 (inactive) | 0.0893 (inactive) | -0.85 (inactive) | 0.14 (inactive) | -0.399 (inactive) | 0.534 (inactive) | 0.802 (inactive) | 0.199 | -0.0303 |
| Cc1cc2c(nc1C)CCCCN2CC(O)CN1CCCc2nc(-c3ccc(Br)cc3)ccc21 (stereo not given) | -0.225 | -0.849 (inactive) | -1.51 (inactive) | 0.667 (inactive) | 0.38 (inactive) | 0.919 (inactive) | 0.608 (inactive) | 0.348 (inactive) | -1.48 | 0.131 |
| O=C1C[C@@H](O)[C@@H](O)[C@@H]2[C@@H]3C(=O)N(c4ccc(F)cc4F)C(=O)[C@@H]3CC[C@H]12 | -0.635 | 0.021 (inactive) | -0.175 (inactive) | -0.0528 (inactive) | 0.471 (inactive) | -0.304 (inactive) | -0.297 (inactive) | -1.31 (inactive) | -0.413 | -0.214 |
| CCO[C@H](c1cc(OC)cc([N+](=O)[O-])c1OC)[C@H](C)[C@@H](OC)[C@H](C)C=CCC(=O)OC | -0.467 | -0.435 (inactive) | 0.149 (inactive) | 0.189 (inactive) | -0.303 (inactive) | -0.147 (inactive) | -0.508 (inactive) | -0.17 (inactive) | 0.0951 | 0.1 |
